Data reported in PubChem BioAssay (NCI).
Compounds without any hit were thinned out: in the full panel of roughly 83,000, 20% have a hit.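 Cell lines were cultured in 96-well plates, exposed to a single compound concentration, and assessed for percent growth 48 hours later.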 A number with no mark means an inactive call. The source made the active and inactive calls. How the source made its calls: active means growth percent below 10; inactive means the rest.

Legend:
Test in all cases: NCI-60 one-dose screen, 48 h (100 = growth as untreated, 0 = no growth, -100 = all killed)
[1] = system: HCT-15 colon; conditions: 10 µM unless noted
[2] = system: HT29 colon; conditions: 10 µM unless noted
[3] = system: SNB-75 CNS; conditions: 10 µM unless noted
[4] = system: SNB-19 CNS; conditions: 10 µM unless noted
[5] = system: U251 CNS; conditions: 10 µM unless noted
[6] = system: PC-3 prostate; conditions: 10 µM unless noted
[7] = system: SK-MEL-5 melanoma; conditions: 10 µM unless noted
[8] = system: UACC-62 melanoma; conditions: 10 µM unless noted
[9] = system: LOX IMVI melanoma; conditions: 10 µM unless noted
[10] = system: SK-MEL-28 melanoma; conditions: 10 µM unless noted
[11] = system: SK-MEL-2 melanoma; conditions: 10 µM unless noted
[12] = system: EKVX NSCLC; conditions: 10 µM unless noted
[13] = system: SN12C renal; conditions: 10 µM unless noted
[14] = system: UO-31 renal; conditions: 10 µM unless noted
[15] = system: TK-10 renal; conditions: 10 µM unless noted
[16] = system: ACHN renal; conditions: 10 µM unless noted
[17] = system: A498 renal; conditions: 10 µM unless noted
[18] = system: CCRF-CEM leukemia; conditions: 10 µM unless noted
[19] = system: MOLT-4 leukemia; conditions: 10 µM unless noted
[20] = system: CAKI-1 renal; conditions: 10 µM

SMILES | growth [1] | growth [2] | growth [3] | growth [4] | growth [5] | growth [6] | growth [7] | growth [8] | growth [9] | growth [10] | growth [11] | growth [12] | growth [13] | growth [14] | growth [15] | growth [16] | growth [17] | growth [18] | growth [19] | growth [20] [%]
Cc1cc2c(cc1C)N(C(=O)CCl)CCN2C(=O)CCl | -64% (active) | -73% (active) | -94% (active) | 39.6% | -84.3% (active) | -70.2% (active) | -97.6% (active) | -43.1% (active) | -89.3% (active) | -49.5% (active) | -68.1% (active) | -23% (active) | -38.4% (active) | -81.5% (active) | -96.9% (active) | -81.6% (active) | 85% | -28.8% (active) | 1.2% (active) | 
CC(C(=O)O)N1C(N)=NNC1c1ccccc1O (stereo not given) | 68.4% | 99.3% | 74.4% | 88.5% | 85.9% | 83.3% | 85.5% | 81.9% | 78.3% | 106% | 99.7% | 50.6% | 93.4% | 66.3% | 148% | 87.3% | 98.8% | 82.7% | 68.1% | 
FC(F)(F)c1cn(CC2CNC2)c2ncnc(Cl)c12 | 104% | 92.2% | 109% | 99.9% | 105% | 110% | 99.5% | 102% | 102% | 104% | 103% | 109% | 102% | 102% | 104% | 104% | 112% | 86.7% | 89.9% | 
CCNc1cc(S(=O)(=O)O)ccc1C | 105% | 102% | 99.4% | 104% | 98.3% | 90.5% | 102% | 105% | 97.2% | 108% | 100% | 101% | 99.8% | 101% | 101% | 113% | 102% | 89.7% | 92.3% | 
CCNC(=O)Oc1ccc(/C(=C(/CC)Cc2ccccc2)c2ccc(OCCN3CCOCC3)cc2)cc1 | 39.4% | 28.6% | 70.2% | 76.7% | 52.8% | 20.2% | 39.5% | 73.2% | 50.4% | 80.6% | 66.2% | 38.6% | 67.7% | 23% | 76.2% | 59.8% | 76.9% | 61.7% | 10.1% | 
O=C(Nc1ccc(Cl)c(Cl)c1)Nc1ccc(Cl)c([N+](=O)[O-])c1 | 5.16% (active) | 2.02% (active) | 16.2% | 15.1% | 6.28% (active) | -0.546% (active) | -90.2% (active) | 9.51% (active) | -19% (active) | 12.8% | -43.4% (active) | 4.27% (active) | 6.3% (active) | 0.279% (active) | -0.585% (active) | 1.36% (active) | -25.9% (active) | 1.21% (active) | -30.9% (active) | 
O=C1CN(CCN2CC(=O)NC(=O)C2)CC(=O)N1 | 114% | 110% | 76.1% | 99% | 100% | 89.8% | 87% | 86.5% | 93.7% | 121% | 113% | 84.4% | 104% | 71.8% | 107% | 103% | 103% | 107% | 28.5% | 
COc1ccc(N)c(S)c1 | 97% | 100% | 84.6% | 100% | 93.8% | 73.4% | 91.5% | 93.5% | 92.3% | 113% | 108% | 91.7% | 94.4% | 78.9% | 105% | 98.2% | 112% | 98.2% | 91% | 
COc1ccc(/C=C2\CS(=O)(=O)C/C(=C\c3ccc(OC)cc3)C2=O)cc1 | 2.14% (active) | -51.2% (active) | 60.2% | 3.69% (active) | -3.78% (active) | -33.5% (active) | -91.5% (active) | -64.1% (active) | -26.7% (active) | -23.4% (active) | -7.45% (active) | 11.4% | -52.1% (active) | -100% (active) | 2.72% (active) | -51% (active) | 36% | -0.95% (active) | -16.1% (active) | 
COc1cc(-c2nc3sc(C)cn3c2/C=C2\C(=O)Nc3ccccc32)c(Br)c(OC)c1OC | 52.9% | 9.62% (active) | 18.2% | 40.4% | 52.1% | 26.5% | 10.4% | 52.8% | 41.3% | 69.5% | 74.3% | 31.5% | 90.9% | 24.8% | 56.5% | 57% | 22.6% |  | 39.9% | 
C=CCn1c(SCC(=O)Nc2ccc(/C(C)=N\O)cc2)nnc1-c1cc(-c2ccc(OC)cc2)nc2ccccc12 | 36.3% | 42% | 57.4% | 44.5% | 29.8% | 29.9% | 36.4% | 37.7% | -65.4% (active) | 61.7% | 22.3% | 42.5% | 44.4% | 14.7% | 37.5% | 28.9% | 38.7% |  | 1.81% (active) | 
CC(=O)Nc1ccc([I+]c2ccc([N+](=O)[O-])cc2)cc1 | 100% | 81.3% | 90.5% | 109% | 81.1% | 82.3% | 80.6% | 81.1% | 90.5% | 106% | 103% | 88.7% | 88.3% | 60.8% | 87.4% | 89.7% | 104% | 89.2% | 86.9% | 
CCC(N)(C(=O)O)c1ccc(F)cc1 (stereo not given) | 104% | 94.9% | 113% | 107% | 90.7% | 81.4% | 99.9% | 112% | 96% | 112% | 98% | 104% | 102% | 98.5% | 95.5% | 114% | 117% | 94.8% | 90.1% | 
CN(C)C(=O)Nc1nc2cc(Cl)c(Cl)cc2[nH]1 | 26.1% | 5.63% (active) | 14.7% | 27% | 25.6% | 18.9% | 19% | 23.1% | 47.8% | 73.4% | -14.7% (active) | 57.7% | 51% | 20.4% | 30.7% | 52.6% | 46.7% | 10.3% | 8.26% (active) | 
COc1cc(C(=O)N2CCN(C(=O)c3cc(OC)c(OCc4ccccc4)cc3N)CC2)c(N)cc1OCc1ccccc1 | 130% | 116% | 108% | 108% | 115% | 106% | 71.4% | 114% | 108% | 123% | 102% | 90.8% | 111% | 98.3% | 131% | 159% | 132% |  | 101% | 
Nc1nc(Cl)c2c(C(F)(F)F)cn(CC3CCNCC3)c2n1 | 35.6% | 19.7% | 97.6% | 61.5% | 45% | 93.2% | 94.9% | 86.8% | -12.9% (active) | 83.6% | 87.9% | 88.8% | 85.7% | 91.6% | 91.5% | 104% | 107% | 51.9% | 45.8% | 
CC1CCc2cc(F)cc3c(=O)c(C(=O)O)cn1c23 (stereo not given) | 105% | 116% | 109% | 93.1% | 101% | 96.6% | 102% | 92.8% | 69.1% | 120% | 125% | 91.4% | 98.2% | 78.5% | 103% |  | 88.1% | 109% | 97.3% | 81
